In PubChem BioAssay (EPA / NIEHS) one finds outcome and AC50 data, which are given here for four molecules.

Each structure is given as a SMILES string. Active and inactive are the calls of the source. How the source made its calls: active means hit-call score of the fitted dose curve at least 0.9, where 1 is the maximum; inactive means score below 0.9.

Conditions in all cases: mRNA level, 48 h; actives raise or lower the signal
Read-out in assay [1]: DNA damage-inducible transcript 3 (DDIT3), DDIT3 (gene 1649)
The assay is described as follows: LTEA_HepaRG_DDIT3: Life Technologies and Expression Analysis (LTEA) Assay for DNA damage-inducible transcript 3 (DDIT3) using HepaRG (AID 2283488). The method, boiled down:
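qRT-PCR readout (Fluidigm TaqMan), housekeeping-normalized to ACTB, GAPDH, POLR2A. HepaRG cells, 48 h exposure, 8-point half-log series from 100 uM in 0.5% DMSO, duplicates. Gain or loss of signal fitted against DMSO baseline.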

Read-out in assay [2]: Pro-epidermal growth factor (Homo sapiens) (UniProt P01133)
The assay is described as follows: LTEA_HepaRG_EGF: Life Technologies and Expression Analysis (LTEA) Assay for Epidermal growth factor (EGF) using HepaRG (AID 2283489). The essentials: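 HepaRG cells (~100,000/well, 48 h pre-culture) exposed in duplicate for 48 h in serum-free induction medium to 8 half-log concentrations up to 100 uM in 0.5% DMSO. EGF mRNA by qRT-PCR, normalized to ACTB/GAPDH/POLR2A; bidirectional fit versus DMSO.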

Read-out in assay [3]: Early growth response protein 1 (EGR1) transcription factor, EGR1 (gene 1958)
Kind of assay: LTEA_HepaRG_EGR1: Life Technologies and Expression Analysis (LTEA) Assay for Early growth response protein 1 (EGR1) transcription factor using HepaRG (AID 2283490). The method, boiled down:
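EGR1 transcript levels quantified by qRT-PCR (Fluidigm arrays) against three housekeeping genes after 48 h chemical exposure of HepaRG cells. Eight-point half-log series topping at 100 uM, 0.5% DMSO vehicle, analyzed for gain or loss.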

Read-out in assay [4]: Ezrin (EZR), EZR (gene 7430)
Kind of assay: LTEA_HepaRG_EZR: Life Technologies and Expression Analysis (LTEA) Assay for Ezrin (EZR) using HepaRG (AID 2283491). The essentials: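 Gain or loss of EZR mRNA is scored relative to 0.5% DMSO in human HepaRG cultures treated 48 h with test chemicals in duplicate, eight half-log concentrations from 100 uM.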

Read-out in assay [5]: CYP3A5 (gene 1577)
The assay is described as follows: LTEA_HepaRG_CYP3A5: Life Technologies and Expression Analysis (LTEA) Assay for CYP3A5 using HepaRG (AID 2283493). The essentials: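 qRT-PCR read-out: CYP3A5 transcript in HepaRG lysates, housekeeping-normalized (ACTB/GAPDH/POLR2A), fitted bidirectionally against 0.5% DMSO baseline. Exposure 48 h, eight half-log concentrations up to 100 uM, duplicates.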

Read-out in assay [6]: Fatty Acid-Binding Protein 1 (FABP1), FABP1 (gene 2168)
The assay is described as follows: LTEA_HepaRG_FABP1: Life Technologies and Expression Analysis (LTEA) Assay for Fatty Acid-Binding Protein 1 (FABP1) using HepaRG (AID 2283494). The essentials:
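FABP1 expression by TaqMan qRT-PCR, normalised to three housekeeping genes, in HepaRG cells after 48 h chemical treatment. Eight-point half-log series topping at 100 uM in 0.5% DMSO, duplicates; gain or loss fitted relative to vehicle.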

Read-out in assay [7]: Cytochrome P450 4A22 (Homo sapiens) (UniProt Q5TCH4)
The assay is described as follows: LTEA_HepaRG_CYP4A22: Life Technologies and Expression Analysis (LTEA) Assay for Cytochrome P450 4A22 (CYP4A22) using HepaRG (AID 2283495). The essentials: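 Differentiated HepaRG cells in serum-free induction medium exposed 48 h in duplicate to eight half-log concentrations up to 100 uM in 0.5% DMSO. CYP4A22 mRNA quantified by TaqMan qRT-PCR, normalized to ACTB, GAPDH and POLR2A; bidirectional fit versus DMSO.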

Read-out in assay [8]: Cytochrome P450 7A1 (Homo sapiens) (UniProt P22680)
The assay is described as follows: LTEA_HepaRG_CYP7A1: Life Technologies and Expression Analysis (LTEA) Assay for Cytochrome P450 7A1 (CYP7A1) using HepaRG (AID 2283496). The essentials:
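Using 0.5% DMSO as vehicle and baseline, chemicals were tested in duplicate over an 8-point range from 100 uM on HepaRG cells for 48 h; qRT-PCR signals were normalised to ACTB, GAPDH and POLR2A.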

Read-out in assay [9]: Glutathione S-Transferase (GSTA2), GSTA2 (gene 2939)
Kind of assay: LTEA_HepaRG_GSTA2: Life Technologies and Expression Analysis (LTEA) Assay for Glutathione S-Transferase (GSTA2) using HepaRG (AID 2283497). The essentials: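 GSTA2 transcript levels came from Fluidigm TaqMan qRT-PCR normalized to three housekeeping genes, fitted in both directions against DMSO. HepaRG cultures received chemicals for 48 h in serum-free induction medium (0.5% DMSO), 8 half-log concentrations up to 100 uM, duplicate.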

Read-out in assay [10]: Glutamate-cysteine ligase catalytic (GCLC), GCLC (gene 2729)
The assay is described as follows: LTEA_HepaRG_GCLC: Life Technologies and Expression Analysis (LTEA) Assay for Glutamate-cysteine ligase catalytic (GCLC) using HepaRG (AID 2283498). The method, boiled down:
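Expression by TaqMan qRT-PCR, normalized to three housekeeping genes (ACTB, GAPDH, POLR2A), with up- or down-regulation fitted against DMSO. HepaRG cells dosed in duplicate for 48 h with 8 half-log concentrations up to 100 uM, vehicle 0.5% DMSO.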

Read-out in assay [11]: growth arrest and DNA damage 45 (GADD45G), GADD45G (gene 10912)
Kind of assay: LTEA_HepaRG_GADD45G: Life Technologies and Expression Analysis (LTEA) Assay for growth arrest and DNA damage 45 (GADD45G) using HepaRG (AID 2283499). The method, boiled down: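 Differentiated human HepaRG cells, 48 h post-plating, exposed 48 h in serum-free induction medium to 8 half-log concentrations (top 100 uM, 0.5% DMSO) in duplicate. GADD45G mRNA measured by Fluidigm TaqMan qRT-PCR, normalized to ACTB, GAPDH, POLR2A; bidirectional fit versus DMSO.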

Read-out in assay [12]: Glutamate-cysteine ligase regulatory (GCLM), GCLM (gene 2730)
The assay is described as follows: LTEA_HepaRG_GCLM: Life Technologies and Expression Analysis (LTEA) Assay for Glutamate-cysteine ligase regulatory (GCLM) using HepaRG (AID 2283500). The essentials:
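HepaRG, 48 h dosing, 100 uM top, half-log x8, 0.5% DMSO vehicle. Readout: GCLM mRNA by TaqMan qRT-PCR, housekeeping-normalized (ACTB/GAPDH/POLR2A). Curves fit bidirectionally vs DMSO baseline.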

Read-out in assay [13]: Hypoxia-inducible factor 1-alpha (Homo sapiens) (UniProt Q16665)
The assay is described as follows: LTEA_HepaRG_HIF1A: Life Technologies and Expression Analysis (LTEA) Assay for Hypoxia-inducible factor 1 (HIF1A) Trancription factor using HepaRG (AID 2283503). The essentials:
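Gain- or loss-of-signal HIF1A mRNA changes are fitted against a DMSO baseline. HepaRG cultures receive eight concentrations, highest 100 uM, for 48 h in serum-free induction medium with 0.5% DMSO.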

Read-out in assay [14]: 3-Hydroxy-3-Methylglutaryl-CoA Synthase 2 (HMGCS2), HMGCS2 (gene 3158)
The assay is described as follows: LTEA_HepaRG_HMGCS2: Life Technologies and Expression Analysis (LTEA) Assay for 3-Hydroxy-3-Methylglutaryl-CoA Synthase 2 (HMGCS2) using HepaRG (AID 2283504). The method, boiled down: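 Human HepaRG cells in serum-free induction medium were exposed in duplicate for 48 h to 8-point half-log series from 100 uM top in 0.5% DMSO. HMGCS2 mRNA measured by TaqMan qRT-PCR, normalised to ACTB, GAPDH, POLR2A; bidirectional fit versus DMSO.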

Read-out in assay [15]: HGF (gene 3082)
The assay is described as follows: LTEA_HepaRG_HGF: Life Technologies and Expression Analysis (LTEA) Assay for Hepatocyte Growth Facto (HGF) using HepaRG (AID 2283505). The essentials: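 Differentiated HepaRG cells in serum-free induction medium exposed 48 h in duplicate, 8 half-log concentrations from 100 uM in 0.5% DMSO. HGF mRNA by qRT-PCR, normalised to ACTB, GAPDH, POLR2A; bidirectional fitting.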

Read-out in assay [16]: Intercellular Adhesion Molecule 1 (ICAM1), ICAM1 (gene 3383)
The assay is described as follows: LTEA_HepaRG_ICAM1: Life Technologies and Expression Analysis (LTEA) Assay for Intercellular Adhesion Molecule 1 (ICAM1) using HepaRG (AID 2283507). The essentials:
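Differentiated human HepaRG cells in serum-free induction medium exposed 48 h in duplicate to 8 half-log concentrations (top 100 uM, 0.5% DMSO). ICAM1 mRNA quantified by TaqMan qRT-PCR, normalized to ACTB, GAPDH and POLR2A; bidirectional fitting versus DMSO.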

Read-out in assay [17]: Glutathione S-transferase M3 (GSTM3), GSTM3 (gene 2947)
Kind of assay: LTEA_HepaRG_GSTM3: Life Technologies and Expression Analysis (LTEA) Assay for Glutathione S-transferase M3 (GSTM3) using HepaRG (AID 2283501). The essentials:
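Differentiated human HepaRG cells were exposed in duplicate for 48 h in serum-free induction medium, 8 points from 100 uM top in half-log steps, 0.5% DMSO. GSTM3 mRNA was measured by TaqMan qRT-PCR, normalized to ACTB, GAPDH and POLR2A; bidirectional fit versus DMSO.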

Read-out in assay [18]: Heat shock 70 kDa protein 1 (HSPA1A), gene 3303
The assay is described as follows: LTEA_HepaRG_HSPA1A: Life Technologies and Expression Analysis (LTEA) Assay for Heat shock 70 kDa protein 1 (HSPA1A) using HepaRG (AID 2283502). The method, boiled down:
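HepaRG, 48 h exposure, 8-pt half-log CRC from 100 uM in 0.5% DMSO, duplicates. Readout: TaqMan qRT-PCR of HSPA1A mRNA, housekeeping-normalized (ACTB/GAPDH/POLR2A). Bidirectional fit vs 0.5% DMSO baseline.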

Read-out in assay [19]: Insulin Like Growth Factor 1 (IGF1), IGF1 (gene 3479)
The assay is described as follows: LTEA_HepaRG_IGF1: Life Technologies and Expression Analysis (LTEA) Assay for Insulin Like Growth Factor 1 (IGF1) using HepaRG (AID 2283506). The essentials:
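qRT-PCR readout of IGF1 mRNA, normalized to three housekeeping genes, after 48 h chemical exposure of HepaRG cells. Concentrations: 8-point half-log series, top 100 uM, 0.5% DMSO vehicle. Gain or loss fitted against DMSO baseline.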

Sequence of Hypoxia-inducible factor 1-alpha (Homo sapiens) (Q16665 whole entry, looked up): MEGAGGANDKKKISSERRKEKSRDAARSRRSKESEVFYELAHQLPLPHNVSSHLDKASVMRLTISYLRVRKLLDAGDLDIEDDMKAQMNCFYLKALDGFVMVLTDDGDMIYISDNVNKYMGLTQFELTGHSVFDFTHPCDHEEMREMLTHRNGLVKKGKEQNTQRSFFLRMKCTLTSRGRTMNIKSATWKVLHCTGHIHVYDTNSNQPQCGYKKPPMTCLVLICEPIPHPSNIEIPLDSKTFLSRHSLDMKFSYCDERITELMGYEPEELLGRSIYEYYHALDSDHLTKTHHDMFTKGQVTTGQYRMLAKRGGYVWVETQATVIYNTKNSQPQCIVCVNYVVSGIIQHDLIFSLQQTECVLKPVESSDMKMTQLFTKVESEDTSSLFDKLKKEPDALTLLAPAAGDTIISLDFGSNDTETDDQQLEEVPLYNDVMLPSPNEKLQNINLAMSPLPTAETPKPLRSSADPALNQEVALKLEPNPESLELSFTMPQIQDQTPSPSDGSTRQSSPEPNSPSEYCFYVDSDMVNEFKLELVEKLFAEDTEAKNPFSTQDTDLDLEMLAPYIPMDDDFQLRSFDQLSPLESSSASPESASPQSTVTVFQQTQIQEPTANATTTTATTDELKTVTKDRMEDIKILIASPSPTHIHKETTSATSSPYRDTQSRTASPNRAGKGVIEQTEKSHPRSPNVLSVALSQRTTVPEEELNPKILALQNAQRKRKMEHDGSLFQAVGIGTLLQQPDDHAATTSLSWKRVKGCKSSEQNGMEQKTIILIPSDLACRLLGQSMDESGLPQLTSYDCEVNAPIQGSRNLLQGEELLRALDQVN

By AC50 is commonly meant the concentration giving half of the maximal activity seen. With `CCC(CC)Nc1c([N+](=O)[O-])cc(C)c(C)c1[N+](=O)[O-]`, the outcome in [1], in assay [3], in [4], in [5], in [7] and in assay [8] was inactive. For the same molecule, the outcome in [9], in [10], in [11], in assay [12], in assay [13] and in assay [14] was inactive. For the same molecule, the call in [15] and in assay [16] was inactive. Moreover, the AC50 in assay [2] and in [6] was 50000 nM (active) each time.

`CNC(=O)Oc1cccc2c1OC(C)(C)O2`: the result in [1], in assay [2], in assay [3], in assay [4], in assay [5] and in assay [6] was inactive. For the same molecule, the result in assay [7], in assay [9], in assay [10], in assay [11], in assay [17] and in assay [18] was inactive. Further, the result in assay [13], in [14], in assay [15], in assay [19] and in assay [16] was inactive.

In the case of `C=C(C)[C@H]1Cc2c(ccc3c2O[C@@H]2COc4cc(OC)c(OC)cc4[C@@H]2C3=O)O1`, the half-maximal activity concentration (AC50) in assay [1] is 1270 nM (active); in assay [2], 50000 nM (active); in [3] it was 15700 nM (active); in assay [4], 1000 nM (active); in assay [5] it was 11500 nM (active); in [6], 1250 nM (active). For the same molecule, the half-maximal activity concentration (AC50) in assay [7] is 834 nM (active); in assay [9] it was 3000 nM (active); in assay [11], 1180 nM (active); in assay [12], 2570 nM (active); in [13], 23800 nM (active); in assay [14] it was 1700 nM (active). Moreover, the AC50 in [15] was 22800 nM (active); in assay [16], 2140 nM (active). Moreover, the outcome in [10] was inactive.

On to `CCOP(=S)(OCC)Oc1cc(C)nc(C(C)C)n1`, for which the molecule was classed as inactive in assay [1], in [2], in assay [3], in [4], in assay [5] and in assay [6]. Besides, the call in assay [7], in [9], in [10], in assay [11], in assay [13] and in [14] was inactive. Besides, the molecule was called inactive in assay [15] and in [16]. Also, the AC50 in assay [19] was 27300 nM (active).
